Sampled rows, rich in hits. Any-hit rate of the full collection: about 1.6%.
KCNQ2 block: blocks the rat KCNQ2 potassium channel. CHO-K1 KCNQ2, FluxOR thallium flux, 20 min; hits give low values. B-score at 10 µM. hit rate 1.1% among 310,000. O88943. AID 2156;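 active means fluorescence ratio B-score at most minus 3 library SDs, with starting brightness B-score within 2 library SDs, cut at about -5.5 in these data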
KCNQ2 enhance: KCNQ2 (rat) channel potentiation; O88943; CHO-K1 KCNQ2, FluxOR thallium flux fluorescence; hits give high values; B-score at 10 µM; hit rate 0.54% among 310,000;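 active means fluorescence ratio B-score at least 3 SD of library B-scores, with initial fluorescence B-score within 3 of them, cut at about 5.3 in these data; same plate scores as AID 2156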;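 further: B-score of peak minus minimum over baseline fluorescence ratio after K+ and Tl+ stimulus; positive B-score means potentiation of KCNQ2 with more thallium influx and brighter signal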
Active calls of the source: *; i = inactive; · = no result given.

SMILES	KCNQ2 block	KCNQ2 enhance
Oc1c(Cl)cc(Cl)cc1C=Nc1ccccc1N1CCCC1	i	0.41
COc1ccccc1N1CCN(S(=O)(=O)c2cc(-c3cc(C)no3)ccc2C(C)C)CC1	-6*	-6
CCC(C)NCCOCCOc1ccc(Cl)c2ccccc12 (stereo not given)	i	0.24
CC1(/[N+]([O-])=C\c2ccccc2F)CCCCC1=O (stereo not given)	i	·
Oc1c(Br)cc(Br)cc1C=Nc1ccc2c(c1)OCO2	i	9.8*
Cc1ccc(S(=O)(=O)NCc2c(-c3ccccc3)noc2C)cc1	i	·
CCc1ccc(N/C(SCc2ccccc2C)=C(/C#N)C(=O)NCc2ccco2)cc1	-6.1*	-6.1
O=C1CC[C@@H](OCc2ccccc2)CCN1CC[C@H](Sc1ccccc1)c1ccccc1	i	·
COc1ccc(OC)c(C(=O)c2c(C)oc3cc([N+](=O)[O-])c(O)c([N+](=O)[O-])c23)c1	i	0.84
COc1ccc(N2C3=C(CC4=C2CCCC4=O)C(=O)CCC3)cc1	i	·
O=C(NC1CCCC1)C(c1ccncc1)N(C(=O)c1ccco1)c1ccc(F)c(Cl)c1 (stereo not given)	i	·
COC(=O)Cn1c(O)c(N=NC(=O)c2ccc3c(c2)OCO3)c2ccccc21	i	0.21
CCc1nnc(NC(=O)CCNC(=O)c2ccco2)s1	i	·
COc1cc(CNCc2ccccn2)ccc1OCc1ccc(Cl)c(Cl)c1	-5.9*	-5.9
COc1cccc2c1cc1c(=O)n(CC(=O)N3CCCCCC3)nc(C)n12	-5.7*	-5.7
CCOc1ccc(N2CC(C(=O)NC3=NCCS3)CC2=O)cc1 (stereo not given)	i	·
Cc1cc(=O)c2cc(Br)ccc2n1CC(=O)NCc1ccccc1	-8.3*	-8.3
OC(CNCCc1ccccc1)COc1ccc(OCC(O)CNCCc2ccccc2)cc1 (stereo not given)	i	·
COc1ccc(/C=C(/C(=O)Nc2ccccc2C(=O)N2CCCC2)c2ccccc2)cc1	-6.6*	-6.6
Cc1ccc(O)c(NC(=O)C2CC(c3cccc(Br)c3)=NO2)c1 (stereo not given)	i	·
Cc1cccc(C(CC(=O)NCc2ccco2)c2ccccc2)c1O (stereo not given)	i	0.02
CCc1ccc(NC(=O)c2cccc(C(=O)Nc3ccc(CC)cc3)n2)cc1	i	0.46
CCOC(=O)C1=C(C)N(c2ccc(OCC)cc2)C(=O)/C1=C\c1ccco1	i	·
COc1ccc(OC)c(-c2cnc(OC(C)(C)C)nc2OC(C)(C)C)c1	-5.7*	-5.7
CCC(C)n1c(=S)[nH]c2c(sc3ccc([N+](=O)[O-])cc32)c1=O (stereo not given)	i	25*
SMILES	KCNQ2 block	KCNQ2 enhance
CCCn1nc(C(=O)OCC(=O)c2c(N)n(C)c(=O)n(C)c2=O)c2ccccc2c1=O	i	·
COc1ccc(-c2nc(=S)[nH][nH]2)cc1	-8.4*	-8.4
CN(C)CCNC(=O)/C(=C/c1ccc(-c2ccc(Cl)cc2)o1)NC(=O)c1ccccc1	i	·
Cc1ccc2c(c1)N(C(=O)CCC(=O)Nc1ccccc1Br)CC(C)O2 (stereo not given)	i	·
Cc1ccc2nc3c(cc2c1)c(NC(=O)c1ccccn1)nn3CC(C)C	-7.5*	-7.5
COc1ccc(CCNC(=O)C/C(C)=N/NC(=O)c2ccc([N+](=O)[O-])cc2Cl)cc1OC	i	0.22
COc1ccc(-c2csc3ncnc(N4CCN(S(=O)(=O)c5ccc(Cl)s5)CC4)c23)cc1	-7.5*	-7.5
O=C(CNC(=O)c1ccccc1)OCC(=O)N1N=C(c2ccc(Cl)cc2)CC1c1ccco1 (stereo not given)	i	·
Cc1cc(C)c2nc(N(CCCN(C)C)C(=O)C3=COCCO3)sc2c1	i	·
CCc1ccccc1NC(=O)NC(C)c1ccc2c(c1)OCO2 (stereo not given)	i	1.6
O=C1CC(c2cccs2)Cc2nc(NCC3CCCO3)ncc21 (stereo not given)	i	1.3
CCSc1nc(O)cc(=O)[nH]1	i	·
CCn1cc(C2=NC(c3ccccc3)CO2)c2ccccc21 (stereo not given)	-5.7*	-5.7
O=C(Nc1ccncc1)Nc1cccc(F)c1	i	·
CCCn1c(/C=C/c2ccccc2)nc2ccccc21	-6.1*	-6.1
CCCNC(=O)[C@H](Cc1c[nH]c2ccccc12)NC(=O)c1ccccc1Cl	i	·
Cc1ccccc1NS(=O)(=O)c1cc(C(=O)NCCSC2CCCCC2)ccc1C	-5.8*	-5.8
CS(=O)(=O)N1CCCC(C(=O)N2CCN(c3cccc(Cl)c3)CC2)C1 (stereo not given)	i	0.22
COc1ccc(C)cc1NS(=O)(=O)c1ccc(NS(=O)(=O)c2ccc(NC(C)=O)cc2)cc1	i	0.06
COc1ccc(Nc2nc(C(=O)NCc3ccco3)cs2)cc1	i	·
COc1ccccc1NC(=O)c1ccc(COc2ccccc2OC)o1	i	·
CC(C)(C)NC(=O)CSc1nc(Cc2ccccc2)nc2ccccc12	i	·
O=C(O)/C=C/C(=O)Nc1ccc(OC(F)(F)F)cc1Br	i	0.14
